Reference: PubChem BioAssay AID1903 (Southern Research Specialized Biocontainment Screening …, 2009)
Screen size: about 310,000 compounds; about 1,200 (0.39%) were called active. No rule for the calls is given here. Only a sample is shown. Measured potencies and affinities stand elsewhere.

Target: Large T antigen (Simian virus 40) (UniProt P03070)
Assay: TAg ATPase/helicase activity blockers – biochemical (AID 1903)
Conditions: SV40 large T antigen ATPase/helicase inhibition assay; at 20 µM; hits give high values

Sequence of Large T antigen (Simian virus 40) (P03070 whole entry, looked up): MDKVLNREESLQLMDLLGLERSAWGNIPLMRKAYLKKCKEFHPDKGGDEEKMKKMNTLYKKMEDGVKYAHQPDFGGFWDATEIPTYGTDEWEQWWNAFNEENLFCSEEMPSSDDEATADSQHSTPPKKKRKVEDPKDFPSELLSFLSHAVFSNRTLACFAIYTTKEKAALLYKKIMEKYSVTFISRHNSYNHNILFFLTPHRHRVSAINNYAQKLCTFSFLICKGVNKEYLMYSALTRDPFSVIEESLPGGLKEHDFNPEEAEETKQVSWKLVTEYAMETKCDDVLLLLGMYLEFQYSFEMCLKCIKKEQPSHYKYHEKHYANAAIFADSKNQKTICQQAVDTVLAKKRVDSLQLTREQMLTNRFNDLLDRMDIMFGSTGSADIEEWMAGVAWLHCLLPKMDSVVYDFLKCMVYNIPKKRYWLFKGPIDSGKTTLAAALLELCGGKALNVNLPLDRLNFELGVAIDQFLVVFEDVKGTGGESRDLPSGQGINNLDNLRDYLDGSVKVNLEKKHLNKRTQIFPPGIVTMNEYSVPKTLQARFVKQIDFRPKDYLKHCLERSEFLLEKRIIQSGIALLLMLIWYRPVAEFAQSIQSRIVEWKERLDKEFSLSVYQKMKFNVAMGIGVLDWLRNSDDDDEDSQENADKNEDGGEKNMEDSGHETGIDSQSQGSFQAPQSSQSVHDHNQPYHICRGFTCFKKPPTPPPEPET

inhibition, inactive:
Cc1ccc(CN2CCN(CC(=O)NCCCN3CCN(c4ccc(F)cc4)CC3)C2=O)cc1 3.02%
CCN1CCCC1CNC(=O)c1ccccc1Cl (stereo not drawn) -13.2%
COc1cccc(NC(=O)Cn2cnc3c(oc4nc5c(cc43)CCCC5)c2=O)c1 4.45%
CCNc1nc(NCC)nc(N/N=C/c2ccc(O)c(O)c2)n1 6.9%
CCNc1nc(NCC)nc(N/N=C/c2cc(OC)c(OC)c(OC)c2)n1 9.56%
[C-]#[N+][C@H](O[C@@H]1O[C@H](CO)[C@@H](O)[C@H](O)[C@H]1O)c1ccccc1 13.8%
OCc1ccccc1O[C@@H]1O[C@H](CO)[C@@H](O)[C@H](O)[C@H]1O 10.5%
C/C(=C1/SC(N2CCOCC2)=NC1=O)c1ccc(Br)cc1 -0.65%
CC1CCCCC1NC(=O)C1CCN(S(=O)(=O)c2cccc3nonc23)CC1 (stereo not drawn) 6.27%
CC1C(=O)NN=C1C(=O)N/N=C/c1cccs1 (stereo not drawn) 30%
COc1cc(OC)c(OC)cc1/C=N/NC(=O)CC1C(=O)NN=C1C (stereo not drawn) 8.13%
COc1ccc(/C=N\NC(=O)C2=NNC(=O)C2C)cc1 (stereo not drawn) 21.2%
COc1ccc(OC)c(/C=N/NC(=O)CC2C(=O)NN=C2C)c1 (stereo not drawn) 8.18%
CCCCC(CCCCl)C(=O)Nc1ccccc1 (stereo not drawn) 0.43%
CCN1CCCC1CNC(=O)COc1cc(=O)n(C)c2ccccc12 (stereo not drawn) -0.09%
CC(=O)C[C@H]1c2ccccc2S(=O)(=O)N1C1CCCC1 3.17%
CC(C)CCN1CCN(Cc2cccc3cccnc23)CC1CCO (stereo not drawn) -6.36%
CCN1CCN(C(=O)c2ccc(OCC(=O)Nc3ccc(F)cc3)c(OC)c2)CC1 4.11%
O=C1c2ccccc2CN1c1ccccc1 5.42%
COc1ccc(N2Cc3ccccc3C2=O)cc1 2.48%
CCN(Cc1ccccc1)S(=O)(=O)c1ccc(OC)c2ncccc12 11.3%
COc1cc(-c2noc(CCC(=O)NC3CCCCC3)n2)cc(OC)c1OC 25.3%
CN(C)c1ccc(Cl)cc1N 1.86%
COc1ccc(C(=O)c2ccc(OC)c(N)c2)cc1N 8.57%
O=C(CCS(=O)(=O)c1ccc(F)cc1)N1CCN(c2ccccc2)CC1 18.3%
CC(=C/c1ccc(C(C)C)cc1)/C=N/NC(=O)Cn1nc(C)cc1C 2.16%
CC(=O)Nc1sc(NC(=O)c2ccccc2)nc1-c1cccs1 6.41%
Nc1nc(-c2cccs2)c(CC(=O)O)s1 23.1%
